Molecules are shown by their SMILES. Records with an inconclusive call do not appear. The source made the active and inactive calls. How the source made its calls: active means hit-call score of the fitted dose curve at least 0.9, where 1 is the maximum; inconclusive means response in the unintended direction; inactive means score below 0.9.

A short description of this assay: CCTE_Deisenroth_AIME_384WELL_CTox_Inactive: Cytotoxicity Assessment (CTOX) in CCTE's 384-well Estrogen Receptor Transactivation Assay without AIME metabolic competence (metabolism negative), Deisenroth Lab (AID 2284039).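 Further: cell viability via live-cell protease substrate cleaved to fluorescent probe; cells exposed 24 h to medium preincubated 2 h with alginate-water beads without S9.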 The protocol: CCTE_Deisenroth_AIME_384WELL (AIME metabolism assay) is a cell-based, single-readout assay that uses VM7Luc4E2, a human mammary gland/breast cell line, with measurements taken at 24 hour after chemical dosing in a 384-well plate.CCTE_Deisenroth_AIME_384WELL_CTox_Inactive is one of four assay components measured or calculated from the CCTE_Deisenroth_AIME_384WELL assay. It is designed to make measurements of a protease substrate, a type of viability indicator, as detected with substrate cleavage to a fluorescent probe in living cells.CCTE_Deisenroth_AIME_384WELL_CTox_Inactive is a component of the CCTE_Deisenroth_AIME_384WELL assay that measures the effect of retroftting the VM7Luc ERTA assay with the Alginate Immobolization of Metabolic Enzymes (AIME) metabolism method. AIME is optimized to impart phase I hepatic metabolism using phenobarbital/beta-naphthoflavone induced hepatic S9 from male Sprague Dawley rats. Parent chemicals are incubated for 2 hours in the AIME assay prior to transfer to the VM7Luc ERTA assay plate. […] This endpoint evaluates cytotoxicity in metabolism negative mode. Using a type of flourescent probe in VM7Luc cells, loss-of-signal activity can be used to understand loss of viability. This assay endpoint, CCTE_Deisenroth_AIME_384WELL_CTox_Inactive, was analyzed with bidirectional fitting in the ERTA assay.
The AIME procedure consists of a preparative "pre-stamping" step using a barium chloride/poly-L-lysine (PLL) solution followed by "stamping" the lid in alginate-hepatic S9 (metabolism positive) or alginate-water (metabolism negative) to form microspheres. Once stamping is completed, the AIME lids are placed in duplicate microplates (metabolism positive or negative) containing chemical solutions and incubated for two hours to facilitate metabolic reactions. The conditioned medium, containing parent chemical or metabolites, is then transferred to the cell-based VM7Luc Estrogen Receptor Transactivation Assay (ERTA) for 24 hours. A typical experimental design tests a 10-point concentration series (0.002 - 200 uM) for 8 compounds (96-well format)1 or 32 compounds (384-well format)2 in single technical replicate. AIME assay controls include trans-stilbene (bioactivated control) and ethylparaben (bioinactivated control). ERTA assay plate controls include 17-beta estradiol (positive control) and DMSO (solvent control). Experiments typically comprise a minimum of four experimental replicates (n=4).
As to `NC(=O)NC1NC(=O)NC1=O` (stereo not drawn), the molecule was classed as inactive.

`CC(=O)OCCOC(C)=O`: the call was inactive.

As for `NCCCCCCN`, the call was inactive. The same measure, in the same setting: next, `O=C(O)c1ccc([N+](=O)[O-])cc1`: “inactive”. Turning to `O=C1C(c2[nH]c3ccc(S(=O)(=O)O)cc3c2O)=Nc2ccc(S(=O)(=O)O)cc21`, the outcome was inactive. On the same count and under the same terms, the value for `CC(C)=CCCC(C)CC=O` (stereo not drawn) was “inactive”. In the case of `CCC(=O)/C=C/C1C(C)=CCCC1(C)C` (stereo not drawn), the result was inactive. In general, AC50 refers to the midpoint of the concentration-response curve, whichever way the signal moves. Regarding `CCCCCCCCCCCCCOS(=O)(=O)O`, the AC50 was 96.3 µM (active).

Consider `CCCCC(CC)COC(=O)/C=C\C(=O)OCC(CC)CCCC` (stereo not drawn), for which the molecule was called inactive.

Regarding `OCCOCCOCCOCCO`, the molecule was called inactive.

On to `CCCCCCCCCCCCCC(=O)O`, for which the outcome was inactive. On the same count and under the same terms, next, `CN(C)CCCN`: “inactive”; `O=C(O)c1ccc(C(=O)O)cc1`: “inactive”; `NCCCN1CCOCC1`: “inactive”. Still for that read-out and setting: the value for `CC1(C)C(=O)N(Br)C(=O)N1Cl` was “inactive”; that for `CC1(C)[C@@H]2CC[C@@]1(C)[C@H](O)C2` was “inactive”. The same measure, in the same setting: next, `CCCC1CCC(=O)O1` (stereo not drawn): “inactive”; `O=C[C@@H](O)[C@H](O)[C@H](O)CO`: “inactive”.

The record behind these values is PubChem BioAssay (EPA / NIEHS).
